From PubChem BioAssay (EPA / NIEHS)
Records with an inconclusive call do not appear. Calls of active or inactive are those of the source. Rule for the calls, unless noted: active = hit-call score of the fitted dose curve at least 0.9, where 1 is the maximum; inactive = score below 0.9.

What was measured:
[1] = target: Bile acid receptor (Homo sapiens) (UniProt Q96RI1); experiment: ATG_FXR_TRANS: Attagene TRANS-FACTORIAL HepG2 Assay for Farnesoid X Receptor (FXR) (AID 2282979; active = hit-call score of the fitted dose curve at least 0.9, where 1 is the maximum;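 note: hits raise reporter mRNA above DMSO so AC50 marks FXR activation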); conditions: HepG2 Attagene TRANS FXR-GAL4 reporter transcription
Outline: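 After 24 h chemical treatment of transfected HepG2 cells, GAL4-UAS reporter transcripts driven by an exogenous FXR-GAL4 fusion were measured by RT-PCR and capillary electrophoresis. Increases over DMSO were fitted.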

[2] = target: Hepatocyte nuclear factor 4-alpha (Homo sapiens) (UniProt P41235); experiment: ATG_HNF4a_TRANS: Attagene TRANS-FACTORIAL HepG2 Assay for human Hepatocyte Nuclear Factor 4 alpha (HNF4a) (AID 2282982; active = hit-call score of the fitted dose curve at least 0.9, where 1 is the maximum); conditions: HepG2 HNF4a transactivation reporter, mRNA readout
Outline: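 Activity of an exogenous HNF4a–Gal4 fusion scored as induced GAL4-UAS reporter transcripts after 24 h chemical exposure of transfected human HepG2 cells. Read-out via RT-PCR with 6-FAM labelling and capillary electrophoresis; rise over DMSO baseline.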

[3] = ATG_M_32_TRANS: Attagene TRANS-FACTORIAL HepG2 Assay for M32 Transcription Factor (Internal Marker) (AID 2282984; active = hit-call score of the fitted dose curve at least 0.9, where 1 is the maximum;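 note: transcript level of a background control reporter unit measured by RT-PCR and capillary electrophoresis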); conditions: HepG2 Attagene TRANS M32 internal marker reporter
Outline: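 Internal background reporter in transfected HepG2: after 24 h chemical exposure, RNA reverse-transcribed, reporter cDNA amplified, fluorescently labelled and HpaI-cut, then sized by capillary electrophoresis. Gain of signal fitted against DMSO control.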

[4] = target: Nuclear receptor subfamily 4 group A member 2 (Homo sapiens) (UniProt P43354); experiment: ATG_NURR1_TRANS: Attagene TRANS-FACTORIAL HepG2 Assay for human Nuclear Receptor Related Protein 1 (NURR1) (AID 2282985; active = hit-call score of the fitted dose curve at least 0.9, where 1 is the maximum); conditions: HepG2 Attagene TRANS reporter, mRNA readout
Outline: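 Reporter transcript induction, measured by RT-PCR with fluorescent labelling, HpaI digestion and capillary electrophoresis, after 24 hr dosing of human HepG2 cells transiently expressing an exogenous NR-Gal4 fusion with GAL4-UAS-driven reporters; DMSO as baseline.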

[5] = target: Transcriptional activator Myb (Homo sapiens) (UniProt P10242); experiment: ATG_Myb_CIS: Attagene CIS-FACTORIAL HepG2 Assay for human Myeloblastosis (Myb) Proto-Oncogene Transcription Factor (AID 2282986); conditions: HepG2 Attagene CIS-FACTORIAL Myb reporter transcription; actives raise or lower the signal
Outline: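 Endogenous transcription factor activity at a Myb-responsive cis element is reported in human liver HepG2 cells after 24 h chemical treatment. Reporter mRNA is detected by RT-PCR and capillary electrophoresis fluorescence, with DMSO as baseline.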

[6] = target: Nuclear respiratory factor 1 (Homo sapiens) (UniProt Q16656); experiment: ATG_NRF1_CIS: Attagene CIS-FACTORIAL HepG2 Assay for human Nuclear Respiratory Factor 1 (NRF1) Orphan Gene (AID 2282987); conditions: HepG2 NRF1 cis-element reporter, Attagene multiplex; actives raise or lower the signal
Outline: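 Human hepatoma HepG2 cells carrying transfected promoter-regulated reporter units were incubated with test chemicals for 24 h. Reporter transcripts were measured by RT-PCR plus capillary electrophoresis, and endpoints derived by bidirectional fitting with DMSO as baseline.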

[7] = ATG_NFI_CIS: Attagene CIS-FACTORIAL HepG2 Assay for human Nuclear Factor I (NFI) (AID 2282989); conditions: HepG2 cis-regulatory reporter, NFI response element transcription; actives raise or lower the signal
Outline: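 After transient transfection of HepG2 with cis-promoter reporter constructs and 24 h dosing, RNA is reverse-transcribed, amplified, 6-FAM end-labelled and HpaI-digested before capillary analysis. Bidirectional curve fitting against DMSO.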

[8] = target: Myc proto-oncogene protein (Homo sapiens) (UniProt P01106); experiment: ATG_Myc_CIS: Attagene CIS-FACTORIAL HepG2 Assay for human Myelocytomatosis (Myc) Proto-Oncogene Transcription Factor (AID 2282990); conditions: HepG2, Attagene cis-reporter transcription factor activity; actives raise or lower the signal
Outline: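 Cells of the HepG2 human liver line bear multiple cis-driven reporter transcription units. Reporter mRNA after 24 h exposure is reverse-transcribed, amplified, labelled and resolved by capillary electrophoresis, with gain- or loss-of-signal fitting relative to DMSO.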

[9] = ATG_NF_kB_CIS: Attagene CIS-FACTORIAL HepG2 Assay for human Nuclear Factor Kappa B (NF-kB) (AID 2282991); conditions: HepG2 Attagene cis-factorial NF-kB reporter mRNA; actives raise or lower the signal
Outline: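 Multiplexed cis-reporter assay in transiently transfected HepG2. 24 h treatment; RNA isolated, RT-PCR, labelled fragments resolved by CE. DMSO baseline.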

[10] = ATG_NRF2_ARE_CIS: Attagene CIS-FACTORIAL HepG2 Assay for human Nuclear Factor Erythroid 2 Related Factor 2 (NFR2) response to Antioxidant Response Elements (ARE) (AID 2282992); conditions: HepG2 Attagene ARE/NRF2 reporter, transcription factor activity; actives raise or lower the signal
Outline: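 Endogenous transcription factor activity in human liver HepG2 cells is tracked via a cis-element-driven reporter within a multiplexed set. mRNA induction is read by RT-PCR and capillary electrophoresis after 24 h, with DMSO as baseline.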

[11] = ATG_Oct_MLP_CIS: Attagene CIS-FACTORIAL HepG2 Assay for human Octamer-Binding Transcription Factor (Oct) (AID 2282993); conditions: HepG2 Attagene cis-factorial Oct reporter, mRNA; actives raise or lower the signal
Outline: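 Cells of the HepG2 line express promoter-controlled reporter sequences whose mRNA levels, after 24 h treatment, are measured by RT-PCR and capillary electrophoresis. Increases and decreases are scored relative to DMSO.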

[12] = target: Cellular tumor antigen p53 (Homo sapiens) (UniProt P04637); experiment: ATG_p53_CIS: Attagene CIS-FACTORIAL HepG2 Assay for human p53 Transcription Factor (AID 2282994); conditions: HepG2 p53 cis-element reporter, Attagene mRNA; actives raise or lower the signal
Outline: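 Steps: transfect HepG2 with multiplexed cis reporter constructs; dose chemicals 24 h; extract RNA, reverse-transcribe, PCR-amplify reporter sequences; FAM-label, HpaI-digest, resolve fragments by CE. Activity fitted both directions relative to DMSO.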

[13] = BSK_3C_TissueFactor: BioMAP Diversity Plus: 3C Assay for Tissue Factor Biomarker Activity (AID 2282997); conditions: BioMAP 3C HUVEC, tissue factor biomarker readout; actives raise or lower the signal
Outline: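 In this endothelial system, HUVEC are treated for 24 h and Tissue Factor is assessed by ELISA, normalised to DMSO.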

[14] = BSK_3C_uPAR: BioMAP Diversity Plus: 3C Assay for Urokinase-type plasminogen activator receptor (uPAR) Biomarker Activity (AID 2282998); conditions: BioMAP 3C HUVEC, uPAR biomarker ELISA; actives raise or lower the signal
Outline: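 Endothelial primary cells of human umbilical vein origin received test chemical; 24 h later uPAR was assayed by ELISA. Fitting was bidirectional, DMSO as negative control.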

[15] = target: human Peroxisome Proliferator-activated Receptor alpha (PPARa), PPARA (gene 5465) (UniProt Q07869); experiment: ATG_PPARa_TRANS: Attagene TRANS-FACTORIAL HepG2 Assay for human Peroxisome Proliferator-activated Receptor alpha (PPARa) (AID 2283001; active = hit-call score of the fitted dose curve at least 0.9, where 1 is the maximum;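 for AC50: potency for gain of reporter signal over DMSO so agonist or activator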)
Outline: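 Reporter transcripts quantified by RT-PCR plus capillary electrophoresis after 24 h treatment, fitted upward relative to DMSO. Cells: human HepG2 transiently carrying multiple GAL4-UAS reporter units driven by NR-Gal4 chimeras.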

[16] = ATG_M_06_TRANS: Attagene TRANS-FACTORIAL HepG2 Assay for M06 Transcription Factor (Internal Marker) (AID 2282983; active = hit-call score of the fitted dose curve at least 0.9, where 1 is the maximum;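 note: reporter transcript level by RT-PCR then capillary electrophoresis fluorescence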); conditions: HepG2 Attagene TRANS M06 internal marker reporter
Outline: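 Multi-reporter-transfected HepG2, 24 h treatment; reporter transcripts quantified via RT-PCR, primer-extension labelling and CE. DMSO-normalized gain-of-signal fit.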

[17] = BSK_3C_VCAM1: BioMAP Diversity Plus: 3C Assay for Vascular cell adhesion molecule 1 (VCAM1) Biomarker Activity (AID 2282999); conditions: BioMAP 3C HUVEC, VCAM1 ELISA, cytokine-stimulated; actives raise or lower the signal
Outline: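 Activity fitted in both directions relative to DMSO, with ELISA measurement of the surface marker on primary HUVEC (3C) at 24 h post-treatment; parallel SRB staining (0.1% SRB, TCA-fixed, 560 nm) flagged overt cytotoxicity.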

[18] = BSK_4H_Eotaxin3: BioMAP Diversity Plus: 4H Assay for Eotaxin 3 Biomarker Activity (AID 2283000); conditions: primary human endothelial cells (HUVEC); actives raise or lower the signal
Outline: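 ELISA quantitation of CCL26 (Eotaxin-3) protein from chemically dosed human vascular endothelial cells at 24 h; increases and decreases both scored relative to DMSO-treated baseline.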

[19] = target: Oxysterols receptor LXR-beta (Homo sapiens) (UniProt P55055); experiment: ATG_LXRb_TRANS: Attagene TRANS-FACTORIAL HepG2 Assay for human Liver X Receptor beta (LXRb) (AID 2282981; active = hit-call score of the fitted dose curve at least 0.9, where 1 is the maximum); conditions: HepG2 Attagene TRANS GAL4-LXRb reporter, mRNA
Outline: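 After 24 h chemical treatment of transfected HepG2 cells carrying exogenous NR-Gal4 chimeras, reporter mRNA was quantified by fluorescent RT-PCR and capillary electrophoresis; activity taken as increase over DMSO controls.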

[20] = target: Glucocorticoid receptor (Homo sapiens) (UniProt P04150); experiment: ATG_GR_TRANS: Attagene TRANS-FACTORIAL HepG2 Assay for human Glucocorticoid Receptor (GR) (AID 2282978; active = hit-call score of the fitted dose curve at least 0.9, where 1 is the maximum;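 note: activators score as hits since higher reporter transcript over DMSO is fitted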); conditions: HepG2 Attagene TRANS GR reporter, mRNA transcription
Outline: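 Multiplexed TRANS reporter system, HepG2; 24 h exposure; RNA → oligo(dT) RT → reporter-specific PCR → 6-FAM primer extension → HpaI cut → CE fluorescence. Gain-of-signal vs DMSO.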

Measured: AC50

Chain of Glucocorticoid receptor (Homo sapiens) (P04150 whole entry, looked up): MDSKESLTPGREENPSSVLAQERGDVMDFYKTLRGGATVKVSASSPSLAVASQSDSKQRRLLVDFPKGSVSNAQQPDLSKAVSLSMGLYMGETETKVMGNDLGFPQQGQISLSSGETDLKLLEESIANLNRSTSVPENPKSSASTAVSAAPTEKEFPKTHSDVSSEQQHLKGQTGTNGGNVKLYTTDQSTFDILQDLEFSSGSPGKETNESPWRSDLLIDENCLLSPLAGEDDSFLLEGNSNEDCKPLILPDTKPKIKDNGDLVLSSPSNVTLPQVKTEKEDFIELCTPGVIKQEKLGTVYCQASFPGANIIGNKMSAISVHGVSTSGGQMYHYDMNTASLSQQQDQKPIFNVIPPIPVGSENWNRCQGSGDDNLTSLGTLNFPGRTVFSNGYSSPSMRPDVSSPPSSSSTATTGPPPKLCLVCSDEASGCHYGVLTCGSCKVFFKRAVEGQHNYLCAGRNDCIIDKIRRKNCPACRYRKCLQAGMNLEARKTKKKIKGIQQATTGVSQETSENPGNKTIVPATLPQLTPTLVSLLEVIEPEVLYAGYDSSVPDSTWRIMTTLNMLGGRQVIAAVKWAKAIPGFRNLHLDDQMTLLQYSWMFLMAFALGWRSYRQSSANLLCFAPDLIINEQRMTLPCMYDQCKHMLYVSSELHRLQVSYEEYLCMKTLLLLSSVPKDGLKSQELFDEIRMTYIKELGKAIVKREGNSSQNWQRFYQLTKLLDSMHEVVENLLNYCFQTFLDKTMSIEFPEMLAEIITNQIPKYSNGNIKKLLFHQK
Chain of human Peroxisome Proliferator-activated Receptor alpha (PPARa), PPARA (gene 5465) (Q07869 whole entry, looked up, the tested form may be a part): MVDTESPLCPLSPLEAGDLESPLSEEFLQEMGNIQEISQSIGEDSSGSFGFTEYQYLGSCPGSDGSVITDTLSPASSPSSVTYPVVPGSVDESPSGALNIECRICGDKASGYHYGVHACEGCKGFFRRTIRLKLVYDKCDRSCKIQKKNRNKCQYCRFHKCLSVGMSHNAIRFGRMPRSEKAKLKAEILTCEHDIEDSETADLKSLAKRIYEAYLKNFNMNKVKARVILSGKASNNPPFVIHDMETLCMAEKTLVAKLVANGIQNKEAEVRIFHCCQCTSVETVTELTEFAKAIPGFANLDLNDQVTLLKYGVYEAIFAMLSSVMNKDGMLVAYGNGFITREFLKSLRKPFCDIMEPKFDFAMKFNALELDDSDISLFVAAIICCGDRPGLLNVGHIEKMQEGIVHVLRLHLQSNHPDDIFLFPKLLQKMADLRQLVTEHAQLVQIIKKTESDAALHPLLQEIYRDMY
Chain of Nuclear respiratory factor 1 (Homo sapiens) (Q16656 whole entry, looked up): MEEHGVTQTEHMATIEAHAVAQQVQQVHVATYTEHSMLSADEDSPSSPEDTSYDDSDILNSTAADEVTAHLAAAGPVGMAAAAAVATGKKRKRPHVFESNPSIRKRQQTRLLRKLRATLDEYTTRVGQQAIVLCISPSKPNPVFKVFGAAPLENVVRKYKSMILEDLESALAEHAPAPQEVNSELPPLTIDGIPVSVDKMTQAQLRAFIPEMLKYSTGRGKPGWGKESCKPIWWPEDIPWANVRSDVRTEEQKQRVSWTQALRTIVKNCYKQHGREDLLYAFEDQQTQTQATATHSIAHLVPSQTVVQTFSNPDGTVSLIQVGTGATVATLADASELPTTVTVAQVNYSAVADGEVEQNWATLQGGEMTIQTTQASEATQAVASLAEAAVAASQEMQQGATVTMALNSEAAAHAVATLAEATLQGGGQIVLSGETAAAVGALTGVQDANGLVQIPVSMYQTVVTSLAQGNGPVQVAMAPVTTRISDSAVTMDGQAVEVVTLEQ
Chain of Oxysterols receptor LXR-beta (Homo sapiens) (P55055 whole entry, looked up, the tested form may be a part): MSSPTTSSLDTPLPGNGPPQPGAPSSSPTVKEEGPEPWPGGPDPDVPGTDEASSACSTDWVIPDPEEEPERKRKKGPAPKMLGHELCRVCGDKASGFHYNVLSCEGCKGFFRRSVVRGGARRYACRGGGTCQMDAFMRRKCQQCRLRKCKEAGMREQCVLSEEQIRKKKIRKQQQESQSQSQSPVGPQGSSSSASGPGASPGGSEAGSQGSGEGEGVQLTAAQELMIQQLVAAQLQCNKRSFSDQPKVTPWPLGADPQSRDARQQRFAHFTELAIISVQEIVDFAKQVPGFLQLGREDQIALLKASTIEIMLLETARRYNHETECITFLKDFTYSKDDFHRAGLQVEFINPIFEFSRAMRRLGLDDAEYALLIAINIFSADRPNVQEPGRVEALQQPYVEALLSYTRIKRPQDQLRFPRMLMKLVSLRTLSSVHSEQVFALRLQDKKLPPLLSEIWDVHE
Chain of Myc proto-oncogene protein (Homo sapiens) (P01106 whole entry, looked up): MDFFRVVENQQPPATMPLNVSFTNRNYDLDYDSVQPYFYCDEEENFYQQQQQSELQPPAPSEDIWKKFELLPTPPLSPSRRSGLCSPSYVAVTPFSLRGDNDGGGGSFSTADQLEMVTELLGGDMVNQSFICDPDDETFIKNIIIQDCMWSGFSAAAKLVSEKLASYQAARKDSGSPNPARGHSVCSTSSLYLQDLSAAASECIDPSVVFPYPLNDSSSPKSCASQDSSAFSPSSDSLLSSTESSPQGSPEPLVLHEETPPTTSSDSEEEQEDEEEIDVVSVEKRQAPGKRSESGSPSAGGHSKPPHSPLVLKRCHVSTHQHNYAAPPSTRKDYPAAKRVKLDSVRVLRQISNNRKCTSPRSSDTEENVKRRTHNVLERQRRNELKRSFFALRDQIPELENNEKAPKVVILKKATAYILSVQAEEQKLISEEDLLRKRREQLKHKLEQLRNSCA
Chain of Nuclear receptor subfamily 4 group A member 2 (Homo sapiens) (P43354 whole entry, looked up, the tested form may be a part): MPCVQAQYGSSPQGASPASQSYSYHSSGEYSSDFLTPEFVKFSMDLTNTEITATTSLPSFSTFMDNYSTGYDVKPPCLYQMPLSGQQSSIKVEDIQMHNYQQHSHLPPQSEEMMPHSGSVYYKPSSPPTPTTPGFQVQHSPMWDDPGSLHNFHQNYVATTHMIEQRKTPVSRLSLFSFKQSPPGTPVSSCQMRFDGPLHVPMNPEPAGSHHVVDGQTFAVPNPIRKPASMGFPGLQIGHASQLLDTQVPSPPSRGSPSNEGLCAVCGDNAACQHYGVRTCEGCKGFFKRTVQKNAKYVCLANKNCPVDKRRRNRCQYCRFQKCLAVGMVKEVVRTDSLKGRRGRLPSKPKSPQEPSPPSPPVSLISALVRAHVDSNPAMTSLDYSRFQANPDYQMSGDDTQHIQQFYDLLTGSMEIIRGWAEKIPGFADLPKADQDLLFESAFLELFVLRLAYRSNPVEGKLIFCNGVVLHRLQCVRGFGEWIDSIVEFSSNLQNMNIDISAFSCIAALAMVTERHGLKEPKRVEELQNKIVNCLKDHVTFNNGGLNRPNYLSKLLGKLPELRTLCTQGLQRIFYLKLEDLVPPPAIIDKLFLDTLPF
Chain of Cellular tumor antigen p53 (Homo sapiens) (P04637 whole entry, looked up, the tested form may be a part): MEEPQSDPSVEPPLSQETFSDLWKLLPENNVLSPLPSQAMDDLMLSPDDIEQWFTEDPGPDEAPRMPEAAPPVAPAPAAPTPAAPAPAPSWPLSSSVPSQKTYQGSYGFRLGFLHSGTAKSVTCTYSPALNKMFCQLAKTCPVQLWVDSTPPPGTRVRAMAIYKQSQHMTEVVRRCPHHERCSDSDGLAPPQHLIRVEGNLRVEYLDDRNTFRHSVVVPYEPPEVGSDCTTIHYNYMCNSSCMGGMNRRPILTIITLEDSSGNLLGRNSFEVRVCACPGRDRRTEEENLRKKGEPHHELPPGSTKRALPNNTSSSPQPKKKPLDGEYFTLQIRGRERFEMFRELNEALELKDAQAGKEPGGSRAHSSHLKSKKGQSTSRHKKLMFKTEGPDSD
Chain of Transcriptional activator Myb (Homo sapiens) (P10242 whole entry, looked up): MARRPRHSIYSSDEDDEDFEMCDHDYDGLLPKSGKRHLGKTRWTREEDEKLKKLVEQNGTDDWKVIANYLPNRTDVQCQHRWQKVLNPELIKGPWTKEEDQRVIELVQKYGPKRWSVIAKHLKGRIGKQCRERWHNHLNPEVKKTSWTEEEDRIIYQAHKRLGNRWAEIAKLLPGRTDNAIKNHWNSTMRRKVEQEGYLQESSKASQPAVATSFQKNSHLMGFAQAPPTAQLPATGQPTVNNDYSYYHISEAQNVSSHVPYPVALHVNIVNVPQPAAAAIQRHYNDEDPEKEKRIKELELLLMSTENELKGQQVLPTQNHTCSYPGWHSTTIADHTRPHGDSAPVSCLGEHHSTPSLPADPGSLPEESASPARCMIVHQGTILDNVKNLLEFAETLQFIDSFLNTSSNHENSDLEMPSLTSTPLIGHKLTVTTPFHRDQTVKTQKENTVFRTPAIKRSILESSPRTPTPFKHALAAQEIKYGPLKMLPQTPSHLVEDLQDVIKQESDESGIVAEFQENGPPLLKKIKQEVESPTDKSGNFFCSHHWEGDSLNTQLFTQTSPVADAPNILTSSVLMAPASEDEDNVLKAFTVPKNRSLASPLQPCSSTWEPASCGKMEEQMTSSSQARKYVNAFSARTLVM
Chain of Bile acid receptor (Homo sapiens) (Q96RI1 whole entry, looked up, the tested form may be a part): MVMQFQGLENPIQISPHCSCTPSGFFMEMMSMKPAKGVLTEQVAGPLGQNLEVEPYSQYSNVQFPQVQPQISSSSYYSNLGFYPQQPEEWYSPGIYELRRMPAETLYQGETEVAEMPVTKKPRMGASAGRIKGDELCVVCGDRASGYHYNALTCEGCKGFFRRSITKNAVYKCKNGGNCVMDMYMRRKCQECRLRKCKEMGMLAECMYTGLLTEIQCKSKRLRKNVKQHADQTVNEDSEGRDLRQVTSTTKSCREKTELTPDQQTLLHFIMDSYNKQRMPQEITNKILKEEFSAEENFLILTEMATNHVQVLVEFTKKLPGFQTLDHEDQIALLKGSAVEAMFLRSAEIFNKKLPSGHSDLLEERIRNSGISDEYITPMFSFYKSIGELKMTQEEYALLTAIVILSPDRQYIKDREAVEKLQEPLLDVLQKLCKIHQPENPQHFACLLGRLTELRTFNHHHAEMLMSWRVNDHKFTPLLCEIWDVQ

COC(=O)c1c(Cl)c(Cl)c(C(=O)OC)c(Cl)c1Cl
not listed: [16] | [17] | [18] | [19] | [20]
inactive: all other assays above

CCCCCCCCCCCCCCCO
active: [14] 35.6 µM | [17] 15.4 µM | [18] 36.5 µM
not listed: [2] | [4] | [19] | [20]
inactive: all other assays above

CCc1cc(SCc2sc(-c3ccc(C(F)(F)F)cc3)nc2CN2CCN(c3ccc(OC)cc3)CC2)ccc1OCC(=O)O
active: [9] 20.2 µM | [10] 4.51 µM | [11] 8.42 µM | [13] 12.4 µM | [14] 7.74 µM | [17] 27.7 µM | [18] 10.9 µM | [15] 0.0501 µM
not listed: [20]
inactive: all other assays above

Nc1cccc(N)c1
not listed: [2] | [3] | [15] | [18] | [20]
inactive: all other assays above

O=C(CCCCCCCCc1cccnc1)N1CCC(C=C(c2ccccc2)c2ccccc2)CC1
active: [20] 100 µM | [5] 60.2 µM | [8] 8.5 µM | [10] 4.68 µM | [11] 8.91 µM | [13] 8.68 µM | [14] 7.01 µM | [18] 9.64 µM
inactive: [16] | [3] | [4] | [6] | [7] | [9]

CN(C)c1ccc(Cc2ccc(N(C)C)cc2)cc1
active: [4] 49.1 µM | [7] 180 µM | [9] 37.9 µM | [10] 78.2 µM | [11] 56.7 µM
not listed: [2] | [3] | [15] | [20]
inactive: all other assays above

NC(=O)NO
not listed: [1] | [2] | [3] | [4] | [15] | [18] | [19]
inactive: all other assays above

Cc1ccc(O)cc1
not listed: [1] | [2] | [3] | [4] | [15] | [19]
inactive: all other assays above
